Source: PubChem BioAssay (Tox21)
Several values for one entry are separate records, joined by “and”; a condition that tells them apart may be missing. Equal values may be shown once. Inconclusive results are not listed. Activity calls are given as the source filed them. Unless noted, calls come from the whole dose curve; as a rule, active = well fitted curve in the direction sought with a large enough effect in the repeat runs; inconclusive = weak or mixed curves; inactive = no such curve, though single readings can be large; an effect the other way counts as inactive or inconclusive.

Tests used:
[1] = qHTS assay to identify small molecule agonists of H2AX (AID 1224845; active = well fitted activation curve with a large enough effect in the signal ratio in the repeat runs, not every such curve was filed as active; the % refers to the signal ratio; note: potency is the fitted concentration of half-maximal effect)
In short: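 Wild-type CHO-K1 cells plated overnight, then exposed 3 hr at 37C to compounds at 15 concentrations (0.76% DMSO). Lysed, then HTRF anti-pH2AX(S139)-cryptate/anti-H2AX-d2 detection after 24 hr at room temperature; emissions 665 and 620 nm.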

[2] = qHTS assay to identify small molecule agonists of H2AX - cell viability counter screen (AID 1224847; calls by dose curve; note: nearly all actives have a fitted effect of over 30% in size; note: potency is the fitted concentration of half-maximal effect)
In short: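 Compounds tested at 15 concentrations were incubated 3 hr at 37C with wild-type CHO-K1 cells; cellular ATP-based luminescence (CellTiter-Glo) indicated viability.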

[3] = qHTS RealTime-Glo MT Cell Viability Assay in HepG2 cells - 24 hour (AID 1224867); note: nearly all actives have a fitted effect of over 50% in size; note: potency is the fitted concentration of half-maximal effect
In short: (§1)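 Cell number in HepG2 cultures estimated from NanoLuc luminescence generated by metabolic reduction of a prosubstrate by living cells. The homogeneous, nonlytic format allowed repeated reads at 0, 8, 16, 24, 32 and 40 h of compound exposure.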

[4] = qHTS RealTime-Glo MT Cell Viability Assay in HEK293 cells - 32 hour (AID 1224868); note: nearly all actives have a fitted effect of over 50% in size; note: potency is the fitted concentration of half-maximal effect
In short: (§2)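 Homogeneous bioluminescent viability format in HEK293 cells (600 cells/well). Following 5 h at 37 C/5% CO2, 23 nL compound was pintooled; the signal was measured repeatedly during 40 h incubation.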

[5] = A CellTox Green Cytotoxicity Assay to monitor cytotoxicity in HEK293 cells - 0 hour (AID 1224869); note: nearly all actives have a fitted effect of over 50% in size
In short: (§3)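 Dead-cell fluorescence measured kinetically: asymmetric cyanine dye, HEK293, 600 cells/well, 5 h settle, 23 nL cpd/DMSO, 37 C, reads 0–40 h every 8 h.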

[6] = qHTS RealTime-Glo MT Cell Viability Assay in HepG2 cells - 40 hour (AID 1224870); note: nearly all actives have a fitted effect of over 50% in size; note: potency is the fitted concentration of half-maximal effect
In short: (§4)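 HepG2 cells mixed with RealTime-Glo MT reagents (NanoLuc plus cell-permeant prosubstrate) were seeded at 600 cells/well, incubated 5 h at 37 C/5% CO2, then pinned with compounds in DMSO; nonlytic luminescence tracked viability during 40 h treatment.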

[7] = A CellTox Green Cytotoxicity Assay to monitor cytotoxicity in HEK293 cells - 40 hour (AID 1224871); note: nearly all actives have a fitted effect of over 45% in size; note: potency is the fitted concentration of half-maximal effect
In short: as §3

[8] = qHTS RealTime-Glo MT Cell Viability Assay in HEK293 cells - 16 hour (AID 1224872)
In short: as §2

[9] = qHTS RealTime-Glo MT Cell Viability Assay in HepG2 cells - 8 hour (AID 1224873); note: nearly all actives have a fitted effect of over 55% in size; note: potency is the fitted concentration of half-maximal effect
In short: as §4

[10] = qHTS RealTime-Glo MT Cell Viability Assay in HEK293 cells - 40 hour (AID 1224874); conditions: RealTime-Glo luminescence; max response: hits give low values; note: nearly all actives have a fitted effect of over 50% in size; note: potency is the fitted concentration of half-maximal effect
In short: (§5)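 600 HEK293 cells per well, dispensed already mixed with RealTime-Glo MT reagents. Compound dosing came 5 h later. The same wells were read for luminescence at 0, 8, 16, 24, 32 and 40 h of exposure at 37 C.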

[11] = A CellTox Green Cytotoxicity Assay to monitor cytotoxicity in HEK293 cells - 24 hour (AID 1224875); note: nearly all actives have a fitted effect of over 45% in size; note: potency is the fitted concentration of half-maximal effect
In short: as §3

[12] = A CellTox Green Cytotoxicity Assay to monitor cytotoxicity in HepG2 cells - 16 hour (AID 1224876); note: nearly all actives have a fitted effect of over 45% in size; note: potency is the fitted concentration of half-maximal effect
In short: (§6)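 First, HepG2 cells (600/well) mixed with reagent were plated; second, after 5 h at 37 C they received compounds via pintool; third, fluorescence was measured at 0 h through 40 h at 8 h intervals.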

[13] = qHTS RealTime-Glo MT Cell Viability Assay in HepG2 cells - 32 hour (AID 1224877); note: nearly all actives have a fitted effect of over 55% in size; note: potency is the fitted concentration of half-maximal effect
In short: as §1

[14] = A CellTox Green Cytotoxicity Assay to monitor cytotoxicity in HepG2 cells - 24 hour (AID 1224878); note: nearly all actives have a fitted effect of over 45% in size; note: potency is the fitted concentration of half-maximal effect
In short: as §6

[15] = A CellTox Green Cytotoxicity Assay to monitor cytotoxicity in HepG2 cells - 40 hour (AID 1224879); note: nearly all actives have a fitted effect of over 40% in size; note: potency is the fitted concentration of half-maximal effect
In short: as §6

[16] = qHTS RealTime-Glo MT Cell Viability Assay in HEK293 cells - 0 hour (AID 1224880)
In short: as §5

[17] = qHTS assay to identify small molecule antagonists of the estrogen related receptor (ERR) signaling pathway from Tox21 library (AID 1224848); note: nearly all actives have a fitted effect of over 50% in size
In short: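 First, 2,000 ERR cells per well were plated and held 6 h at 37 C/5% CO2. Next, compounds in DMSO were pinned in and left 18 h at 37 C. Finally, ONE-Glo was added and luminescence read after 30 min at room temperature.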

[18] = qHTS assay to identify small molecule agonists of the estrogen related receptor (ERR) signaling pathway from Tox21 library (AID 1224849; calls by dose curve; note: nearly all actives have a fitted effect of over 15% in size); conditions: ERR reporter cell line, ONE-Glo luciferase, 18 h
In short: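 Quantitative HTS in agonist format: NTP ERR cell line, compounds transferred in DMSO after 6 h plating, 18 h incubation at 37 C, ONE-Glo luminescence endpoint.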

[19] = A CellTox Green Cytotoxicity Assay to monitor cytotoxicity in HEK293 cells - 32 hour (AID 1224881); note: nearly all actives have a fitted effect of over 40% in size; note: potency is the fitted concentration of half-maximal effect
In short: as §3
% is set by controls: 0 for no effect and ±100 for the full control effect.

CCOC(=O)C1OC1(C)c1ccccc1 (stereo unspecified)
inactive: Potency [1] | Potency [2] | Potency [3] | Potency [4] | Potency [5] | Potency [6] | Potency [7] | Potency [8] | Potency [9] | max response [10] 0.105% and 2.55% | Potency [11] | Potency [12] | Potency [13] | Potency [14] | Potency [15] | outcome [16]

CC(C)(C#N)C(C)(C)C#N
inactive: Potency [1] | Potency [2] | Potency [17] | activity change, positive = activation ([18]; at 92.4 µM (top of the series)) -14.1% | Potency [3] | Potency [4] | Potency [6] | Potency [7] | Potency [8] | Potency [9] | max response [10] 1.19% | Potency [12] | Potency [13] | Potency [14] | Potency [15] | outcome [16] | Potency [19]

CN1C(=O)CN=C(c2ccccc2)c2cc([N+](=O)[O-])ccc21
inactive: Potency [1] | Potency [2] | Potency [4] | Potency [6] | Potency [7] | Potency [8] | max response [10] -12% | Potency [11] | Potency [12] | Potency [13] | Potency [14] | Potency [15] | outcome [16]

CCCCCCCCCCCCCCCl
inactive: Potency [1] | Potency [2] | Potency [3] | Potency [4] | Potency [5] | Potency [6] | Potency [7] | Potency [8] | Potency [9] | Potency [11] | Potency [12] | Potency [13] | Potency [14] | Potency [15] | outcome [16] | Potency [19]

O=[N+]([O-])O[C@H]1CO[C@H]2[C@@H]1OC[C@H]2O[N+](=O)[O-]
inactive: Potency [1] | Potency [2] | Potency [17] | activity change, positive = activation ([18]; at 42.5 µM (top of the series)) 4.43% | Potency [3] | Potency [5] | Potency [6] | Potency [7] | Potency [8] | Potency [9] | max response [10] 6.05% | Potency [11] | Potency [12] | Potency [13] | Potency [14] | Potency [15] | outcome [16] | Potency [19]

OCCSSCCO
inactive: Potency [1] | Potency [2] | Potency [3] | Potency [4] | Potency [5] | Potency [6] | Potency [7] | Potency [8] | Potency [9] | max response [10] 3.99% | Potency [11] | Potency [12] | Potency [13] | Potency [15] | outcome [16] | Potency [19]

O=C(CCl)CCl
active: Potency [1] 104 µM | Potency [4] 18 µM and 19.5 µM | Potency [7] 21.9 µM | Potency [10] 18 µM and 21.9 µM | Potency [15] 25.5 µM
inactive: Potency [2] | Potency [5] | Potency [6] | Potency [9] | Potency [11] | Potency [12] | Potency [13] | outcome [16]

CCOC(=O)c1cncn1C(C)c1ccccc1 (stereo unspecified)
inactive: Potency [1] | Potency [2] | Potency [17] | activity change, positive = activation ([18]; at 42.5 µM (top of the series)) -0.608% | Potency [3] | Potency [4] | Potency [5] | Potency [6] | Potency [7] | Potency [8] | Potency [9] | max response [10] 3.04% | Potency [12] | Potency [13] | Potency [14] | Potency [15] | outcome [16] | Potency [19]

CN1CC[C@]23c4c5ccc(O)c4O[C@H]2[C@@H](O)CC[C@H]3[C@H]1C5
inactive: Potency [1] | Potency [2] | Potency [3] | Potency [4] | Potency [6] | Potency [7] | Potency [8] | Potency [9] | Potency [11] | Potency [12] | Potency [13] | Potency [14] | Potency [15] | outcome [16] | Potency [19]

COc1ccc2c(c1OC)C(=O)O[C@H]2[C@@H]1c2cc3c(cc2CCN1C)OCO3
inactive: Potency [1] | Potency [2] | Potency [3] | Potency [4] | Potency [5] | Potency [6] | Potency [7] | Potency [8] | Potency [9] | max response [10] 4.68% | Potency [11] | Potency [12] | Potency [13] | Potency [14] | Potency [15] | outcome [16] | Potency [19]

FC(F)OC(F)(F)C(F)Cl (stereo unspecified)
inactive: Potency [1] | Potency [2] | Potency [3] | Potency [4] | Potency [5] | Potency [6] | Potency [7] | Potency [8] | Potency [9] | max response [10] 8.01% | Potency [11] | Potency [12] | Potency [13] | Potency [14] | Potency [15] | outcome [16]

[Cl-].[Cl-].[Hg+2]
inactive: outcome [16]
active: Potency [1] 1.26 µM and 1.42 µM | Potency [2] 17.8 µM and 7.13 µM | Potency [3] 48.8 µM and 3.47 µM | Potency [6] 3.89 µM | Potency [7] 21.8 µM and 3.89 µM | Potency [9] 48.8 µM and 3.89 µM | Potency [11] 21.8 µM and 8.71 µM | Potency [12] 38.7 µM and 3.89 µM | Potency [13] 54.7 µM and 3.47 µM | Potency [14] 24.4 µM and 3.89 µM | Potency [15] 24.4 µM and 2.45 µM | Potency [19] 21.8 µM and 6.92 µM

O=C(N[C@H]1CN2CCC1CC2)c1ccc2c(c1)OCCO2
inactive: Potency [1] | Potency [2] | Potency [17] | activity change, positive = activation ([18]; at 92.4 µM (top of the series)) 0.537% | Potency [3] | Potency [4] | Potency [6] | Potency [7] | Potency [8] | Potency [9] | max response [10] 0.421% | Potency [11] | Potency [12] | Potency [13] | Potency [14] | Potency [15] | outcome [16] | Potency [19]
